Reference: the supplement of paper PMC10849652
About 7,900 targets were measured; listed, in parts, are those with a hit and a random draw of the rest. About 0.6% of all pairs of compound and target were hits. Unmarked numbers belong to inactive results.

Key:
Assay in all cases: log2 fold change, soluble protein after heating vs DMSO (PISA); higher = thermal stabilisation; K562 cells, 10 uM, 30 min; active = over 0.2 and 3.5 SD of the protein, either way, in both replicates (recomputed)
[1] = compound: CC[C@@H]1C(=O)N(C)c2cnc(Nc3ccc(C(=O)NC4CCN(C)CC4)cc3OC)nc2N1C1CCCC1
Outline: (§1)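 For each measurement, 10 μM compound was applied for 30 min to K562 cells at 2×10^6 cells/mL. Aliquots were heated for 3 min across 48°C-58°C, pooled, and extracted in PBS with 0.5% NP-40 at 4°C; the supernatant after 21,000xg for 90 min was soluble protein. This was quantified by TMTpro 16plex LC-MS/MS with channel sums equalised, and thermal stability was reported relative to control samples from duplicates, on a log2 fold-change scale.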

volasertib = compound: CC[C@@H]1C(=O)N(C)c2cnc(Nc3ccc(C(=O)N[C@H]4CC[C@H](N5CCN(CC6CC6)CC5)CC4)cc3OC)nc2N1C(C)C [volasertib]
Outline: as §1

[2] = compound: CC[C@H](C)N1C=C(C2=C(C=C(C=C21)C3=CN=C(C=C3)N4CCNCC4)C(=O)NCC5=C(C=C(NC5=O)C)C)C
Outline: as §1

[3] = compound: CCn1c(C(=O)N(C2CC2)C2CC2)cc2c3c(ncn3C)c(Nc3cc(C)n(C)n3)nc21
Outline: as §1

[4] = compound: CCn1cc(-c2ccnc3[nH]c(-c4cccc(CN(C)C)c4)cc23)c(-c2ccc(NC(=O)N(C)C)cc2)n1
Outline: as §1

[5] = compound: CN(C)CC(=O)Nc1ccc2[nH]c(=O)c3ccccc3c2c1
Outline: as §1

rosiglitazone = compound: CN(CCOC1=CC=C(C=C1)C[C@H]2C(=O)NC(=O)S2)C3=CC=CC=N3 (racemic) [rosiglitazone]
Outline: as §1

[6] = compound: CN1C2=C(C3=C1C(=O)N(N=C3)CC4=CC(=CC=C4)N)SC(=C2)S(=O)C
Outline: as §1

[7] = compound: CN1CCC(CNc2ccc3ncc(-c4cccc(OC(F)(F)F)c4)n3n2)CC1
Outline: as §1

saracatinib = compound: CN1CCN(CCOc2cc(OC3CCOCC3)c3c(Nc4c(Cl)ccc5c4OCO5)ncnc3c2)CC1 [saracatinib]
Outline: as §1

sotrastaurin = compound: CN1CCN(c2nc(C3=C(c4c[nH]c5ccccc45)C(=O)NC3=O)c3ccccc3n2)CC1 [sotrastaurin]
Outline: as §1

alvocidib = compound: CN1CC[C@H](c2c(O)cc(O)c3c(=O)cc(-c4ccccc4Cl)oc23)[C@H](O)C1 [alvocidib]
Outline: as §1

Tubastatin A = compound: CN1CCc2c(c3ccccc3n2Cc2ccc(C(=O)NO)cc2)C1 [Tubastatin A]
Outline: as §1

[8] = compound: CNC(=O)C1=CC=CC=C1NC2=NC(=NC=C2Cl)NC3=C(C=C(C=C3)N4CCOCC4)OC
Outline: as §1

defactinib = compound: CNC(=O)c1ccc(Nc2ncc(C(F)(F)F)c(NCc3nccnc3N(C)S(C)(=O)=O)n2)cc1 [defactinib]
Outline: as §1

rucaparib = compound: CNCc1ccc(-c2[nH]c3cc(F)cc4c3c2CCNC4=O)cc1 [rucaparib]
Outline: as §1

[9] = compound: CNc1nc(-c2ccc3c(N)n[nH]c3c2)cc(N2C[C@@H](C(=O)NC3CCCCC3)CC[C@H]2C)n1
Outline: as §1

encorafenib = compound: COC(=O)N[C@@H](C)CNc1nccc(-c2cn(C(C)C)nc2-c2cc(Cl)cc(NS(C)(=O)=O)c2F)n1 [encorafenib]
Outline: as §1

[10] = compound: COC(=O)[C@H](CCSC)NC(=O)C1=C(C=C(C=C1)NC[C@H](CS)N)C2=CC=CC=C2
Outline: as §1

epoxomicin = compound: CC[C@H](C)[C@@H](C(=O)N[C@@H]([C@@H](C)O)C(=O)N[C@@H](CC(C)C)C(=O)[C@]1(CO1)C)NC(=O)[C@H]([C@@H](C)CC)N(C)C(=O)C [epoxomicin]
Outline: as §1

UniProt Q9BZM6, sequence (Q9BZM6 whole entry, looked up): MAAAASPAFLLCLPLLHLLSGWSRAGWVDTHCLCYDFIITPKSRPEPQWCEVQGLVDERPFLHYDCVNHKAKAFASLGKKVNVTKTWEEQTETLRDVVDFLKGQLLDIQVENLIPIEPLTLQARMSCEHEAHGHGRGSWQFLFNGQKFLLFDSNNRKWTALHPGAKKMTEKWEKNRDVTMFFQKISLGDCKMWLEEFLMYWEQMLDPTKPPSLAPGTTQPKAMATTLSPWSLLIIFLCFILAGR
UniProt Q14139, sequence (Q14139 whole entry, looked up): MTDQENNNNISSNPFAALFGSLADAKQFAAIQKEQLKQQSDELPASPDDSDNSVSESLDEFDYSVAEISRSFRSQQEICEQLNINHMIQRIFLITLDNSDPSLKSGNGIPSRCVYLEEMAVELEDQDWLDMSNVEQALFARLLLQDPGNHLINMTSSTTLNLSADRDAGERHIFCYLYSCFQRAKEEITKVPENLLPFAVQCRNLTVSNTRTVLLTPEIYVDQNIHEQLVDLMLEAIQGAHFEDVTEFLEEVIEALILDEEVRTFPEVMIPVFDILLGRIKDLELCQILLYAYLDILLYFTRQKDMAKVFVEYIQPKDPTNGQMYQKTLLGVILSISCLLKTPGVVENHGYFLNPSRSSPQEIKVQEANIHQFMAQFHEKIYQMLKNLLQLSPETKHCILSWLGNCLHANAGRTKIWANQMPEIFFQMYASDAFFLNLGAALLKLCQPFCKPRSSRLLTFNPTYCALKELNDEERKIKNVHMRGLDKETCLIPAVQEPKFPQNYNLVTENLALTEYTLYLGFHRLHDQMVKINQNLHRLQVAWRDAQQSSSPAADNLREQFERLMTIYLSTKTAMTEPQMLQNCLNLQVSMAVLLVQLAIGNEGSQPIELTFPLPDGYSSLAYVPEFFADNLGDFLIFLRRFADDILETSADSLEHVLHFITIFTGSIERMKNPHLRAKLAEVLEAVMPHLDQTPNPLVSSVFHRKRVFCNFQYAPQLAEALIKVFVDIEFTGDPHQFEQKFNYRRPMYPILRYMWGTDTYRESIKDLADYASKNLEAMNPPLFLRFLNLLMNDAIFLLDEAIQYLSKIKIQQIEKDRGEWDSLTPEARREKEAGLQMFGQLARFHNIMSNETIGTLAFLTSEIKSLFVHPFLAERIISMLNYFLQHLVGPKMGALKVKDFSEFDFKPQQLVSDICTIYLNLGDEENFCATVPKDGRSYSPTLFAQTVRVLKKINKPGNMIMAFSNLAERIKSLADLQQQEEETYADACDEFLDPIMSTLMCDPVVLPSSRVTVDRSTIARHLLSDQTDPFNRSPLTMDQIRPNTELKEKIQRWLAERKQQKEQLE
UniProt Q9C037, sequence (Q9C037 whole entry, looked up): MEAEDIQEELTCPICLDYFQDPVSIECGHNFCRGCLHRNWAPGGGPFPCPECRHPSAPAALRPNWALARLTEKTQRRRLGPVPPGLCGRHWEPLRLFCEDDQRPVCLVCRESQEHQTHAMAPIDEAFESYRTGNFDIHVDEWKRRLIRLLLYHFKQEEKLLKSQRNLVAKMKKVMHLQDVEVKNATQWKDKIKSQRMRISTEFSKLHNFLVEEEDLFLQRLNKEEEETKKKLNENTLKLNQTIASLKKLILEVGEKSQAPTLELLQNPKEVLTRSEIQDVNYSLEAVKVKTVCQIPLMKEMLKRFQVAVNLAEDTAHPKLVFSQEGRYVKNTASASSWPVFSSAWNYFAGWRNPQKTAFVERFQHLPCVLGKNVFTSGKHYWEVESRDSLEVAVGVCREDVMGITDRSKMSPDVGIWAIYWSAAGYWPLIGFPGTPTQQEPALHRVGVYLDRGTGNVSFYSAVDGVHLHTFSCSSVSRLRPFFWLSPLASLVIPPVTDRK
UniProt P18887, sequence (P18887 whole entry, looked up): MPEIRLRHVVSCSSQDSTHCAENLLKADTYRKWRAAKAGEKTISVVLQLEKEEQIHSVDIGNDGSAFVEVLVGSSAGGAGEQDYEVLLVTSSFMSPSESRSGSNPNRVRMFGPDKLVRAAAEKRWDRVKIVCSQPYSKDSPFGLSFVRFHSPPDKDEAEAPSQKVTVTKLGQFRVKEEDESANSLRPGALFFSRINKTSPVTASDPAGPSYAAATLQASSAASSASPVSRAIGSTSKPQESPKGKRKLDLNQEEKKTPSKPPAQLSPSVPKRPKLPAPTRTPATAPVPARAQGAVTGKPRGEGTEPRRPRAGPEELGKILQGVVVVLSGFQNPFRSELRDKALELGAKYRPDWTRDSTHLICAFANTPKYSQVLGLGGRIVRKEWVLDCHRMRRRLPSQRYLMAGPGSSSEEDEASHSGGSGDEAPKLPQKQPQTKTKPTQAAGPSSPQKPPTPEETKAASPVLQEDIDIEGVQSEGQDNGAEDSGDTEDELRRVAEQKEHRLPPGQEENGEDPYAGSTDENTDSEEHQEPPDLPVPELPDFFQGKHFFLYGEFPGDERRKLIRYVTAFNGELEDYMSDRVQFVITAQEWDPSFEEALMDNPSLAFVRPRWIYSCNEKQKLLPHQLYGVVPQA
UniProt Q15906, sequence (Q15906 whole entry, looked up): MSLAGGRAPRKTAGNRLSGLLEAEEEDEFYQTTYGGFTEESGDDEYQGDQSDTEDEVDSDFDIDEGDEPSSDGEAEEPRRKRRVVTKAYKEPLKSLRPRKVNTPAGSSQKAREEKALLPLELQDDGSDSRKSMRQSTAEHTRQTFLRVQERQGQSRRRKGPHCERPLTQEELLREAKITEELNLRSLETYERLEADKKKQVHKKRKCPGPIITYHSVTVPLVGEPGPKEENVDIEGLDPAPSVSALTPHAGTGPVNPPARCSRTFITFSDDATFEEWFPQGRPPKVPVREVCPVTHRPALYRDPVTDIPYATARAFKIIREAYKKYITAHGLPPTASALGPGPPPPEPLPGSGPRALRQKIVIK
UniProt Q502W6, sequence (Q502W6 whole entry, looked up): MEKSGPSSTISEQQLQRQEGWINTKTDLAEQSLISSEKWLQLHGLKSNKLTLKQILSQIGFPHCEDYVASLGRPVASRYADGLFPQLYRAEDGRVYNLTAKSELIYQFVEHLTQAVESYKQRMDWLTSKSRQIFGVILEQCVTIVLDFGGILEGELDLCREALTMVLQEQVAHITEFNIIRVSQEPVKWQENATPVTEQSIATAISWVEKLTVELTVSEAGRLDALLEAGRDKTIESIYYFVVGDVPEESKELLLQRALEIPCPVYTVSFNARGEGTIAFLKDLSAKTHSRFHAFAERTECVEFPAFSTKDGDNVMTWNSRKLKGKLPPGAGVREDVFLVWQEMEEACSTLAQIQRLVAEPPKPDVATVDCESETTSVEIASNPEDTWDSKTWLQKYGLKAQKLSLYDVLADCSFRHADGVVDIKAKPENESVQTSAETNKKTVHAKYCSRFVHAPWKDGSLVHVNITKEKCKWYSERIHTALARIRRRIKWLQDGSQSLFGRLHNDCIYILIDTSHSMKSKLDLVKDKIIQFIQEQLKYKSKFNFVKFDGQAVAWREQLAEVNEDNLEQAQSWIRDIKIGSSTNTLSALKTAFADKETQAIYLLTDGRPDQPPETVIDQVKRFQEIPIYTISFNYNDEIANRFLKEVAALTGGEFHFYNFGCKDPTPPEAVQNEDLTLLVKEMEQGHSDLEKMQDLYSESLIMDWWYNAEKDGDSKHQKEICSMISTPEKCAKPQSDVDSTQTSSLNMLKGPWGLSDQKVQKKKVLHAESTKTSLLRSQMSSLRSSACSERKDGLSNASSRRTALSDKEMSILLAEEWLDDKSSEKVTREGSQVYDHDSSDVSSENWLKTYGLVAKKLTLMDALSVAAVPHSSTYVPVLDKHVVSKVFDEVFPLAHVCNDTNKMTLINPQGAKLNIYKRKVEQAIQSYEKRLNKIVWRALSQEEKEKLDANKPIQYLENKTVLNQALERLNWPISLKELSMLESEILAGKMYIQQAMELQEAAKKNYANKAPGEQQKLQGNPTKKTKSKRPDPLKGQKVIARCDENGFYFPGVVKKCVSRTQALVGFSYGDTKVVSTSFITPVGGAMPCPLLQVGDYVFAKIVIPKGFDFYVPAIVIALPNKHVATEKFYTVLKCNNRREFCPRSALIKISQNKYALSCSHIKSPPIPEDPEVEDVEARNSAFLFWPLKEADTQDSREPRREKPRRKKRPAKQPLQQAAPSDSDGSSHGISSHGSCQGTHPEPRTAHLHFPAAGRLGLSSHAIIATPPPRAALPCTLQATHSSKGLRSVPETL
UniProt P02585, sequence (P02585 whole entry, looked up): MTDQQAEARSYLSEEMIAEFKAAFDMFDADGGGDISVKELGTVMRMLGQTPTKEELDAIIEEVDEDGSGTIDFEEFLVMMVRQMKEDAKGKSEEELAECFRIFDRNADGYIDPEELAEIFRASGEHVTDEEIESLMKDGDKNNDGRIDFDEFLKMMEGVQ
UniProt Q9HCN3, sequence (Q9HCN3 whole entry, looked up): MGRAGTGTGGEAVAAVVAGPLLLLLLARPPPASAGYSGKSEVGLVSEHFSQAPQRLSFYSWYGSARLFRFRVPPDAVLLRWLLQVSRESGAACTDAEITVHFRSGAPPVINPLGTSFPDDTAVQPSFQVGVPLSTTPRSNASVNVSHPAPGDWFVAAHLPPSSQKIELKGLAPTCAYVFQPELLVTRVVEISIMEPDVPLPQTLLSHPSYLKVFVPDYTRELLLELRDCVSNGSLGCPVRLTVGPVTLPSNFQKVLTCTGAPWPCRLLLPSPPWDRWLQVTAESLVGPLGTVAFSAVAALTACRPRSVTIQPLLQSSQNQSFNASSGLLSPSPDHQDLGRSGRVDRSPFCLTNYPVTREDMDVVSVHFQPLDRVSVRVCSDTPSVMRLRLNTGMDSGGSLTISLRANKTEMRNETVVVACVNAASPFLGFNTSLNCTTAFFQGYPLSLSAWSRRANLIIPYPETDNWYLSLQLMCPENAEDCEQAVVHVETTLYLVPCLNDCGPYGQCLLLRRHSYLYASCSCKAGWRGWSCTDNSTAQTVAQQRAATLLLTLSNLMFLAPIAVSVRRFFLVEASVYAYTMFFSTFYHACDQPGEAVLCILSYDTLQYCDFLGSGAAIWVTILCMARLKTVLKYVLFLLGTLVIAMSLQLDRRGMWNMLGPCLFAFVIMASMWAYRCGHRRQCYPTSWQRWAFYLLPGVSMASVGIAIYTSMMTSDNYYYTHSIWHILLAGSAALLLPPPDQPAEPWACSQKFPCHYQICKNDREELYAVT

Target | log2 fold change [1] | log2 fold change (volasertib) | log2 fold change [2] | log2 fold change [3] | log2 fold change [4] | log2 fold change [5] | log2 fold change (rosiglitazone) | log2 fold change [6] | log2 fold change [7] | log2 fold change (saracatinib) | log2 fold change (sotrastaurin) | log2 fold change (alvocidib) | log2 fold change (Tubastatin A) | log2 fold change [8] | log2 fold change (defactinib) | log2 fold change (rucaparib) | log2 fold change [9] | log2 fold change (encorafenib) | log2 fold change [10] | log2 fold change (epoxomicin)
TMEM8A (UniProt Q9HCN3) | -0.11 | 0.008 | -0.108 | 0.068 | -0.037 | -0.031 | 0.009 | 0.082 | -0.104 | 0.059 | -0.099 | -0.009 | 0.108 | -0.042 | -0.039 | 0.004 | 0.02 | 0.037 | -0.191 | –
UBE4A isoform 2 (UniProt Q14139) | -0.126 | -0.584 (active) | 0.123 | -0.114 | -0.055 | 0.053 | 0.05 | 0.159 | -0.436 (active) | -0.024 | -0.148 | 0.145 | -0.009 | 0.006 | -0.017 | 0.021 | -0.079 | 0.03 | -0.078 | 0.087
TNNC2 (UniProt P02585) | 0.042 | 0.07 | -0.031 | 0.016 | 0.04 | -0.006 | 0.006 | -0.053 | -0.015 | 0.007 | 0.095 | -0.009 | -0.139 | -0.035 | 0.012 | -0.025 | -0.056 | -0.049 | 0.037 | -0.037
TMEM41A (UniProt Q96HV5) | 0.036 | 0.035 | -0.05 | 0.021 | 0.165 | -0.049 | -0.002 | 0 | 0.01 | 0.03 | -0.057 | – | -0.068 | 0.008 | 0.003 | -0.009 | -0.011 | 0.025 | -0.012 | -0.055
TRAPPC6B (UniProt Q86SZ2) | -0.015 | -0.002 | -0.011 | 0.009 | -0.05 | -0.01 | -0.008 | -0.026 | -0.08 | 0.035 | -0.068 | -0.055 | 0.031 | -0.034 | -0.046 | 0.012 | 0.008 | -0.02 | 0.022 | 0.146
WDR46, A0A0G2JJL1 | 0.388 | 0.37 | -0.068 | -0.108 | – | -0.183 | -0.177 | 0.215 | – | 0.065 | 0.052 | – | -0.095 | 0.007 | 0.408 | 0.293 | 0.119 | 0.044 | -0.138 | -0.451
TMEM104 (UniProt Q8NE00) | -0.019 | 0.043 | -0.033 | -0.027 | 0.204 | – | – | 0.12 | 0.018 | -0.024 | – | -0.013 | – | -0.007 | – | 0.06 | -0.122 | 0.056 | – | -0.19
TMEM179B (UniProt Q7Z7N9) | 0.05 | 0.052 | 0.029 | 0.026 | 0.039 | – | -0.027 | – | -0.128 | – | 0.151 | 0.097 | 0.036 | 0.044 | – | 0.026 | – | -0.015 | – | -0.44 (active)
VWA3B isoform 6 (UniProt Q502W6) | -0.038 | -0.631 (active) | -0.203 | -0.037 | -0.125 | -0.007 | 0.076 | -0.023 | -0.234 | 0.042 | – | 0.079 | -0.018 | 0.017 | 0.039 | -0.448 | -0.076 | 0.095 | -0.04 | -0.262
TRIM4 (UniProt Q9C037) | 0.01 | -0.042 | 0.178 | 0.063 | -0.069 | 0.03 | 0.021 | – | 0.294 | – | 0.024 | -0.029 | 0.097 | 0.439 (active) | -0.029 | 0.031 | – | 0.04 | -0.108 | 0.111
VPS72 isoform 2 (UniProt Q15906) | -0.261 | 0.135 | -0.072 | 0.101 | – | -0.052 | 0.041 | 0.043 | – | -0.094 | 0.004 | 0.042 | -0.011 | -0.021 | -0.016 | 0.28 | -0.082 | -0.053 | -0.019 | -0.107
TTI2 (UniProt Q6NXR4) | -0.173 | -0.414 (active) | 0.021 | -0.016 | – | 0.09 | -0.01 | 0.03 | – | -0.028 | -0.187 | 0.027 | -0.02 | 0.051 | -0.073 | 0.119 | -0.036 | 0.037 | -0.038 | 0.085
WARS1 (UniProt G3V3P2) | – | – | – | – | – | – | 1.27 | – | – | – | 0.336 | – | – | – | – | – | – | – | – | –
ULBP1 (UniProt Q9BZM6) | – | -0.178 | – | -0.013 | – | -0.019 | – | 0.007 | – | -0.027 | -0.175 | 0.005 | 0.016 | -0.096 | 0.064 | – | 0.07 | – | 0.048 | 0.152
UBE2D1 (UniProt P51668) | -0.123 | -0.333 (active) | -0.024 | 0.037 | -0.045 | 0.017 | 0.099 | -0.109 | -0.095 | 0.03 | 0.056 | -0.055 | -0.058 | -0.035 | -0.016 | 0.006 | -0.105 | 0.01 | -0.047 | –
WARS1 (UniProt G3V277) | – | – | -0.041 | -0.084 | 0.098 | -0.163 | 0.078 | – | -0.12 | – | 0.021 | – | 0.005 | -0.052 | 0 | – | – | – | 0.14 | –
UBE3B (UniProt Q7Z3V4) | – | -0.554 (active) | 0.088 | – | – | – | 0.179 | -0.007 | – | -0.028 | 0.005 | 0.122 | 0.128 | – | – | – | -0.032 | – | – | -0.023
WARS1 (UniProt G3V227) | – | – | – | – | – | -0.045 | 0.309 | 0.207 | – | 0.003 | – | -0.065 | -0.053 | – | -0.001 | – | 0.021 | – | 0.3 | -0.28
TUBA4A (UniProt C9JJQ8) | -0.115 | 0.099 | – | – | – | 0.09 | -0.078 | 0.114 | – | -0.148 | -0.084 | -0.191 | 0.147 | – | -0.215 | 0.186 | 0.131 | 0.078 | -0.055 | –
XRCC1 (UniProt P18887) | – | – | – | -0.09 | 0.006 | – | – | -0.192 | -0.239 | 0.008 | -0.264 | -0.029 | 0.055 | 0.05 | – | – | 0.148 | – | – | -0.1
